Laboratory results reported in PubChem BioAssay.
Calls of active or inactive are those of the source.

Columns and labels:
[1] = small molecules captured by biotinylated probe aFSTL3 – biochemical, small-molecule microarray, fluorescence 635/667, stem cell growth factor project, primary screen (AID 1064); conditions: higher = more signal;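 note: measures binding of the biotinylated anti-FSTL3 antibody to printed compounds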
[2] = binders from COS7 lysate, DM2A8 probe, primary screen, torsin A project, cell lysate, small-molecule microarray, fluorescence 635/667 (AID 1065); conditions: higher = more signal, COS7 lysate expressing mutant human TOR1A
[3] = small molecules captured by biotinylated probe aFGF2 – biochemical, small-molecule microarray, fluorescence 635/667, stem cell growth factor project, primary screen (AID 1067); conditions: higher = more signal;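 note: measures binding of biotinylated aFGF2 protein to printed compounds on slides; z-score merges feature fluorescence and signal-to-noise across triplicate slides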
[4] = small molecules captured by biotinylated probe aFGF10 – biochemical, small-molecule microarray, fluorescence 635/667, stem cell growth factor project, primary screen (AID 1071); conditions: higher = more signal;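 note: score merges 667 nm spot intensity and signal to noise from triplicate slides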
[5] = target: Neurogenic locus notch homolog protein 2 (Homo sapiens) (UniProt Q04721); test: small molecules binding Notch2 protein – biochemical, small-molecule microarray, 635 nm fluorescence, stem cell growth factors, primary screen (AID 1073); conditions: higher = more signal
[6] = target: Pro-neuregulin-1, membrane-bound isoform (Homo sapiens) (UniProt Q02297); test: small molecules binding neuregulin-1 protein – biochemical, small-molecule microarray, fluorescence 635/667, psychiatric disease protein project, primary screen (AID 1075); conditions: NRG1 binding, 635 nm fluorescence, higher = more signal;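 note: score combines 667 nm spot fluorescence with signal to noise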
[7] = tested on: Neuregulin-1 EGF-like domain; test: small molecules binding NRG1 EGF domain – biochemical, small-molecule microarray, 635 nm fluorescence, primary screen (AID 1081); conditions: higher = more signal;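 note: binding of the protein to compounds printed on small-molecule microarray slides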
[8] = FRG1 expression reporter modulators in myotubes – cell-based, C2C12 myotubes, firefly/Renilla luciferase, luminescence, FRG1 inhibition for FSHD, primary screen (AID 1084); conditions: FRG1 promoter luciferase, higher = more signal, called active from +8 up or from −8 down
[9] = small molecules captured by biotinylated probe aFST – biochemical, small-molecule microarray, fluorescence 635/667, stem cell growth factor project, primary screen (AID 1086); conditions: higher = more signal;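 note: score merges 667 nm fluorescence with signal-to-noise of each printed compound spot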
[10] = binders of probe aHhip on microarray, primary screen, stem cell growth factor project, biochemical, small-molecule microarray, fluorescence 635/667 (AID 1087); conditions: higher = more signal;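 note: score merges spot fluorescence at 667nm with spot signal to noise ratio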
[11] = tested on: PRMT1 (protein arginine N-methyltransferase 1); test: small molecules binding arginine methyltransferase PRMT1 – biochemical, small-molecule microarray, 635 nm fluorescence, primary screen (AID 1088); conditions: higher = more signal;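 note: binding of Prmt1 protein to compounds spotted on small-molecule microarray slides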
[12] = growth effects on S. cerevisiae YJM789 – YJM789 clinical isolate, OD600, 24 h, basal, primary screen (AID 1089); conditions: higher = more signal, called active from +8 up or from −8 down;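 note: growth of clinical yeast isolate S. cerevisiae YJM 789 seeded 1000 cells per well; test concentration not given here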
[13] = S. pombe growth modifiers, basal conditions – strain 972, OD600, 24 h, no modulator, primary screen (AID 1090);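 note: basal condition with compound alone and no growth modifier present; test concentration not given here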; conditions: S. pombe 972 growth, higher = more signal, called active from +8 up or from −8 down
[14] = budding yeast growth modifiers under rapamycin – strain BY4716, OD600, 96 h, primary screen (AID 1091); note: test concentration not given here; conditions: S. cerevisiae BY4716 + rapamycin, higher = more signal, called active from +8 up or from −8 down
[15] = target: Torsin-1A-interacting protein 2 (Homo sapiens) (UniProt Q8NFQ8); test: small molecules binding lysate-expressed LULL1 – cell lysate, human LULL1 lysate, 635/667 nm fluorescence, primary screen (AID 1092); conditions: small-molecule microarray, hLULL1 lysate binding, 635 nm fluorescence; higher = more signal;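 note: probe is lysate of COS7 cells overexpressing human LULL1; score merges per-feature 667 nm fluorescence with signal-to-noise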
[16] = optical density change of DRC41 E. coli – strain DRC41, OD650, 24 h, E. coli filamentation project, primary screen (AID 1093);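 note: MC1000 strain lacking acrAB efflux and sulA so SOS filamentation is blocked; test concentration not given here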; conditions: E. coli DRC41 growth, higher = more signal, called active from +8 up or from −8 down
[17] = probe aLefty2 binding to arrayed compounds – biochemical, biotinylated probe, 635/667 nm fluorescence, primary screen (AID 1094); conditions: small-molecule microarray, higher = more signal;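 note: score merges spot fluorescence near 667 nm with spot signal-to-noise ratio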
[18] = tested on: Noggin (protein binding on small-molecule microarray); test: small molecules binding Noggin protein – biochemical, 635/667 nm fluorescence, primary screen (AID 1095); conditions: 635 nm fluorescence, higher = more signal;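 note: score merges 667 nm feature fluorescence with signal to noise over triplicate slides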
[19] = target: Neurogenic locus notch homolog protein 3 (Homo sapiens) (UniProt Q9UM47); test: small molecules binding NOTCH3 protein – biochemical, 635/667 nm fluorescence, primary screen (AID 1096); conditions: small-molecule microarray, 635 nm fluorescence, higher = more signal
[20] = probe aEGFR binding to arrayed compounds – biochemical, biotinylated probe, 635/667 nm fluorescence, primary screen (AID 1097); conditions: small-molecule microarray, higher = more signal;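 note: probe is a biotinylated anti-EGFR antibody binding compounds printed on slides; score combines fluorescence near 667 nm and signal to noise of each spot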

Neurogenic locus notch homolog protein 3 (Homo sapiens), sequence (Q9UM47 whole entry, looked up): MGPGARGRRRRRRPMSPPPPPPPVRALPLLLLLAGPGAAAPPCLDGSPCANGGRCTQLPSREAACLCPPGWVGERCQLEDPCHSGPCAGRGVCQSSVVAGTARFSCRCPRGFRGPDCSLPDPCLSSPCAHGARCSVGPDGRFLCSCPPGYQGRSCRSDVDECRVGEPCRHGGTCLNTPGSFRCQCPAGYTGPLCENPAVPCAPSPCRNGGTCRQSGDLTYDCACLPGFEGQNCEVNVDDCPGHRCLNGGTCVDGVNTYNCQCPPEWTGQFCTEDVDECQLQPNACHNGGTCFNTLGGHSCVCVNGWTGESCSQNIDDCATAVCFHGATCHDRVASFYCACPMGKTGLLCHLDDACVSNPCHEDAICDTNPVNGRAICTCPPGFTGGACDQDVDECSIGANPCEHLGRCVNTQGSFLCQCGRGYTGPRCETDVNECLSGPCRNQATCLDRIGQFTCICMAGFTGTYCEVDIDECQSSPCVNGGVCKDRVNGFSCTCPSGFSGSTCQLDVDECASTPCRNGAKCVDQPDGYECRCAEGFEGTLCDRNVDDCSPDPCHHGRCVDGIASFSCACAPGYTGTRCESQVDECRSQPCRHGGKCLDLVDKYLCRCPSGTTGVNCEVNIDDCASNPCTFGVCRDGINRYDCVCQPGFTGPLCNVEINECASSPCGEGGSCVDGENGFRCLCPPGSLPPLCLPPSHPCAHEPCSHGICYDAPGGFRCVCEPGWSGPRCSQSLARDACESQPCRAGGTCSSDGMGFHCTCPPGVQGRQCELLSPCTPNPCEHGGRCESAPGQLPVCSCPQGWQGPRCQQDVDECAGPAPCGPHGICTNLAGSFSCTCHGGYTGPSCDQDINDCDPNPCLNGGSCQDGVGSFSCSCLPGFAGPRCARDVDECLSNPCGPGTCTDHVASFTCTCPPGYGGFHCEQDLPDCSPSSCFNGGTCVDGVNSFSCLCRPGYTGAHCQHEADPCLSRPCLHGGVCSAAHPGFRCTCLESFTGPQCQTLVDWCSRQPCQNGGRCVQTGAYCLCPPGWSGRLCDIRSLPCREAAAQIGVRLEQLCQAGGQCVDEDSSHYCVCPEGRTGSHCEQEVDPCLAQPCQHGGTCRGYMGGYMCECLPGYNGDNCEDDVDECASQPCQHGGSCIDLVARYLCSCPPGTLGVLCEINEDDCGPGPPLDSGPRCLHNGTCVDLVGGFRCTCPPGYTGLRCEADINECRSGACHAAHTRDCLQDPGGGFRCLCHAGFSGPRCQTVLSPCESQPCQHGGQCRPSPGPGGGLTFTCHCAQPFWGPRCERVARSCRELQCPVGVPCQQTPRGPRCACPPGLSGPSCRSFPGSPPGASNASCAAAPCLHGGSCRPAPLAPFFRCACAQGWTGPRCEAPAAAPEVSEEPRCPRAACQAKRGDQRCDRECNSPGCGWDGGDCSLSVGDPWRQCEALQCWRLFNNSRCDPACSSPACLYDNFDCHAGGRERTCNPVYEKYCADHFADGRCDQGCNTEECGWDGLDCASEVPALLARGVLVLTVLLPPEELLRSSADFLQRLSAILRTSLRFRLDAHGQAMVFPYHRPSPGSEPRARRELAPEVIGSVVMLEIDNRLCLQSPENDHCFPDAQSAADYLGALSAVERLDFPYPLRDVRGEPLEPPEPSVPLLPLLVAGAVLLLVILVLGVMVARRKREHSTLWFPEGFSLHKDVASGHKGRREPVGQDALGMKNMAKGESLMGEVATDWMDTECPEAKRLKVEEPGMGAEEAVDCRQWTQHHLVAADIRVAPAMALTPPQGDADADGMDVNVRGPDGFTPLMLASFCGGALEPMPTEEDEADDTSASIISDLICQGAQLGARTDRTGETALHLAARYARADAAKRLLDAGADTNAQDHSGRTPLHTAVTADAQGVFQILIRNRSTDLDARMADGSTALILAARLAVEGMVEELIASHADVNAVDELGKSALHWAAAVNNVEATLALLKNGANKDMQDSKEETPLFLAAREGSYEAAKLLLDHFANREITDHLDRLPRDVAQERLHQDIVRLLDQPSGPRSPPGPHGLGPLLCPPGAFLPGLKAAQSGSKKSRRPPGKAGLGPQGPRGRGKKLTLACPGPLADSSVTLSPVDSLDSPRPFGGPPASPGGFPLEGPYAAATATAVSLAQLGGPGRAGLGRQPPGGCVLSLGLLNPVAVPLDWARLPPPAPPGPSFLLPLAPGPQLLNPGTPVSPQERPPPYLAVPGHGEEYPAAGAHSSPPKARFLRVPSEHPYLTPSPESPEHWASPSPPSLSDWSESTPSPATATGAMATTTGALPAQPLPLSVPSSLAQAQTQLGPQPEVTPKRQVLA
Neurogenic locus notch homolog protein 2 (Homo sapiens), sequence (Q04721 whole entry, looked up, canonical isoform): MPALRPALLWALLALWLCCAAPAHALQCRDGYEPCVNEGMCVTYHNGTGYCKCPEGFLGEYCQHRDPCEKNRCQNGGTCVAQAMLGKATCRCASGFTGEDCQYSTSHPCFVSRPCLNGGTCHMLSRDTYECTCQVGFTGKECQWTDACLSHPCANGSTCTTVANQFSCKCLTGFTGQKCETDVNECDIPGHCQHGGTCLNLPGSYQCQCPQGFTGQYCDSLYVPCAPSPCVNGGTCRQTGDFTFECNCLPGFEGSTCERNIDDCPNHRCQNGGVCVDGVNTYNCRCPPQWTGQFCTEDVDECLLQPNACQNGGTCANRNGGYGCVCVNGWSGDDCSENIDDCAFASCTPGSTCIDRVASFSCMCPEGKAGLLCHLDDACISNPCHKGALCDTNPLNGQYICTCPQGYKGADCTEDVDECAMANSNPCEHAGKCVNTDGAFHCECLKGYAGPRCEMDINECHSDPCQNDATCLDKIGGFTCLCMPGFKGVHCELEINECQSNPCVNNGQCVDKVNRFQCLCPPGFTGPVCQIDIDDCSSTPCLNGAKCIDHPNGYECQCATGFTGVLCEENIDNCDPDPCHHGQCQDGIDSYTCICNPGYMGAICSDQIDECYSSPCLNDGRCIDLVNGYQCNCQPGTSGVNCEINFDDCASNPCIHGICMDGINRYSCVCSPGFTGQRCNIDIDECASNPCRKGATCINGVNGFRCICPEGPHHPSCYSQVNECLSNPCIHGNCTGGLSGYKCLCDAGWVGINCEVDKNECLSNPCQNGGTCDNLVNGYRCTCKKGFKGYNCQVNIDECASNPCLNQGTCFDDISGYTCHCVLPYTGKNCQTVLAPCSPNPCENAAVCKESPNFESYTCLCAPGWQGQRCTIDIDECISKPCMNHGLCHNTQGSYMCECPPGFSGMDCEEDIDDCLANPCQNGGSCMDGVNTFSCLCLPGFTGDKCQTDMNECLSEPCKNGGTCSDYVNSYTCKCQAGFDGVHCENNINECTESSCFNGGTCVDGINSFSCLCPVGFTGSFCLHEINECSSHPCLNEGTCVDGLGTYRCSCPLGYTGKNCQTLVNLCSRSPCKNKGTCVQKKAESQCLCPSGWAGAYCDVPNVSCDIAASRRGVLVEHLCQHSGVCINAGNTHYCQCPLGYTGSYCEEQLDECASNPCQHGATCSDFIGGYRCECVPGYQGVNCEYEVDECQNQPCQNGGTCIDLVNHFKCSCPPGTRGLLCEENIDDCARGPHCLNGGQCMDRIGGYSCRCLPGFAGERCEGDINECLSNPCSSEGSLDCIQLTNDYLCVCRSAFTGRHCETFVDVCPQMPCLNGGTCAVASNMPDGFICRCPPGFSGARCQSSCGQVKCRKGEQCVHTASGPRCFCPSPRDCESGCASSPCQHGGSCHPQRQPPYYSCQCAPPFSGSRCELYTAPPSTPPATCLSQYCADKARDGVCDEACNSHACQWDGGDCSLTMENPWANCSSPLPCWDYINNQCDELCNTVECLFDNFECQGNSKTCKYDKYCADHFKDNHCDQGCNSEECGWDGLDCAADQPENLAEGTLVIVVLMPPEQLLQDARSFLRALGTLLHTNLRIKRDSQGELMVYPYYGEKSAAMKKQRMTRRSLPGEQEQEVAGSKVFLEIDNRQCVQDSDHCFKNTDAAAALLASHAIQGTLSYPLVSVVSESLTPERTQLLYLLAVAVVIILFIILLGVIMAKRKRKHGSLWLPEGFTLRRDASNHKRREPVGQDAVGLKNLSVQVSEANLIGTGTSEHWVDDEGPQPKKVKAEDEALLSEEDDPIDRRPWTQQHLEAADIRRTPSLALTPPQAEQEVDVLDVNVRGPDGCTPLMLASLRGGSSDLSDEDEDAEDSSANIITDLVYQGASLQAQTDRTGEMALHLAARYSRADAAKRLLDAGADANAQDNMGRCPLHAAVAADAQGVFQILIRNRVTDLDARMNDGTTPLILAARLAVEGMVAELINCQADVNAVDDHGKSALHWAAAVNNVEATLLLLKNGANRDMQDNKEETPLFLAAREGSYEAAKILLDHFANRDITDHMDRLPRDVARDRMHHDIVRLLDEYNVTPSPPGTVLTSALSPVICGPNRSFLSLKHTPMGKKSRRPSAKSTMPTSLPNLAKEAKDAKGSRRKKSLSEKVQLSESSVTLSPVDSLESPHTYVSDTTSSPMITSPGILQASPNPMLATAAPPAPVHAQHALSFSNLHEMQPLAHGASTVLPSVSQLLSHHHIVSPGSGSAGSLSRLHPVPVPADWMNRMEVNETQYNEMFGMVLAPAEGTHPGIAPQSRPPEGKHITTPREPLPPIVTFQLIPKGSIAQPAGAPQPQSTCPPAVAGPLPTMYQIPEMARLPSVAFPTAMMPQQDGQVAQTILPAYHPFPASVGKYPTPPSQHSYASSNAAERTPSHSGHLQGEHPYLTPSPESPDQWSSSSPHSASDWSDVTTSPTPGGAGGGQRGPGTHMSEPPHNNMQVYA

SMILES	composite z-score [1]	composite z-score [2]	composite z-score [3]	composite z-score [4]	composite z-score [5]	composite z-score [6]	composite z-score [7]	z-score [8]	composite z-score [9]	composite z-score [10]	composite z-score [11]	z-score [12]	z-score [13]	z-score [14]	composite z-score [15]	z-score [16]	composite z-score [17]	composite z-score [18]	composite z-score [19]	composite z-score [20]
C=C(/C(=C/C[C@H](OC(C)=O)c1cccc(OCCO)c1)c1cc(C(=O)OC)ccc1OC)C(C)C	0.037	0.0106	-0.128	0.437	-1.02	1.04	0.274	-0.698 (inactive)	-0.24	0.0623	0.359	0.0359 (inactive)	-1.37 (inactive)	-0.954 (inactive)	0.41	1.73 (inactive)	-0.189	-0.0168	-0.609	-0.191
C=C(COC)/C(=C/C[C@H](OC(C)=O)c1ccc(CO)o1)c1cnc2ccccc2c1	-0.17	1.29	-0.0316	0.665	1.4	0.64	1.01	-0.524 (inactive)	0.314	-0.0024	1.41	-0.342 (inactive)	-0.897 (inactive)	-1.06 (inactive)	2.48	1.15 (inactive)	-0.0208	1.55	1.04	-0.0616
NC(=O)NCC#Cc1ccc2c(c1)[C@]1(C(=O)N2)[C@H](c2ccc(OCCO)cc2)N2[C@H](c3ccccc3)[C@H](c3ccccc3)OC(=O)[C@H]2[C@@H]1C(=O)Nc1nc2ccccc2s1	1.02	-0.528	-0.0953	0.0777	-0.442	-0.214	-0.748	2.5 (inactive)	0.668	-0.132	-0.136	2.55 (inactive)	0.766 (inactive)	4.18 (inactive)	0.759	2.26 (inactive)	0.289	-0.17	-0.0446	-0.0946
CC(C)C[C@@H]1NC(=O)[C@@H]2C[C@H](C(=O)NCCCCCNC(=O)CS)[C@H](c3cccc(OCCO)c3)N2C1=O	0.0138	1.55	-0.0332	0.355	0.947	1.35	1.29	0.152 (inactive)	0.35	-0.286	1.55	-1.66 (inactive)	-0.926 (inactive)	-0.565 (inactive)	2.23	2.24 (inactive)	-0.0153	1.44	1.06	0.133
Cc1ccc(S[C@]2(C(=O)NCCN3CCOCC3)CC(=O)N(Cc3cc(C(F)(F)F)cc(C(F)(F)F)c3)[C@@H]2c2ccc(CO)cc2)cc1	0.62	-0.439	-0.15	-1.35	-1.26	1.04	-0.382	-1.67 (inactive)	-0.341	-0.0632	1.24	-1.03 (inactive)	-3.43 (inactive)	-2.07 (inactive)	1.47	0.611 (inactive)	-0.136	-0.984	-0.54	-0.252
C=CC[C@]1(C(=O)N(C)C)N=C(c2ccc(OCCCO)cc2)O[C@H]1c1ccccc1CN=[N+]=[N-]	0.876	1.42	0.0188	0.548	1.38	1.66	1.15	-2.15 (inactive)	1.43	0.184	1.09	-1.01 (inactive)	-1.1 (inactive)	-1.52 (inactive)	3.01	1.39 (inactive)	0.186	0.0301	0.893	0.188
Cc1ccc(S[C@]2(C(=O)NC3CC3)CC(=O)N(Cc3ccccc3C(F)(F)F)[C@@H]2c2ccc(CO)cc2I)cc1	1.38	0.15	-0.0139	0.152	-1.13	0.37	1.2	-0.967 (inactive)	0.0584	0.219	0.279	-1.31 (inactive)	-4.68 (inactive)	2.34 (inactive)	1.1	-0.195 (inactive)	0.244	-0.536	-0.654	-0.0899
COCCOC(=O)N1C(=O)[C@@]2(c3ccccc31)[C@H](C(=O)Nc1nc3ccccc3s1)[C@H]1C(=O)O[C@H](c3ccccc3)[C@H](c3ccccc3)N1[C@@H]2c1ccc(O)cc1	0.0605	0.202	0.074	0.823	1.44	0.57	1.28	2.8 (inactive)	0.442	0.0302	1.53	3.43 (inactive)	1.8 (inactive)	8.35 (active)	1.76	2.9 (inactive)	0.219	0.565	1.1	0.254
COCCCN1C(=O)[C@@]2(Cc3ccccc31)c1ccccc1C(=O)N(Cc1ccccc1Cl)[C@H]2c1ccc(CO)cc1	0.218	-0.272	-0.201	-0.273	-0.773	-0.592	-0.983	0.448 (inactive)	0.009	0.0274	0.952	-0.403 (inactive)	-1.49 (inactive)	-1.46 (inactive)	1.22	2.9 (inactive)	-0.226	-1.07	-0.435	-0.0304
COCCCNC(=O)[C@@]1(Cc2ccccc2)N=C(c2ccc(OCCCO)cc2)O[C@H]1c1ccccc1N=[N+]=[N-]	1.38	0.768	0.269	0.727	1.14	0.276	1.13	-1.37 (inactive)	0.836	-0.121	0.85	0.448 (inactive)	-0.051 (inactive)	2.71 (inactive)	2.47	1.59 (inactive)	0.612	1.89	0.773	0.247
